Common to all, as to assay: MAPPIT interaction score (arbitrary units); higher = stronger binary interaction signal, active = hit call of the paper
The target in one experiment is CG12576. The settings on record: MAPPIT configuration: N-C; pair source set: screen_4.
The target of the next experiment is CG13887. The settings on record: MAPPIT configuration: N-C; pair source set: screen_3.
Another experiment deals with CG6845. The settings on record: MAPPIT configuration: N-C; pair source set: screen_4.
For the next experiment, the target named is Tim17b2. Particulars: MAPPIT configuration: N-C; pair source set: screen_4.
Another experiment concerns the target CG1246. The settings on record: MAPPIT configuration: N-N; pair source set: DPIM.
The target in another experiment is CG12470. The settings on record: MAPPIT configuration: N-N.
A further experiment concerns the target CG12963. Particulars: MAPPIT configuration: N-N; pair source set: Curagen_high_conf.
For another experiment, the target named is Eb1. The settings on record: MAPPIT configuration: N-N; pair source set: screen_1.
In the next experiment the target is SmydA-3. The settings on record: MAPPIT configuration: N-N; pair source set: screen_2.
The target of the next experiment is Sply. Particulars: MAPPIT configuration: N-N; pair source set: Finley_Y2H.
A further experiment addresses ben. Particulars: MAPPIT configuration: N-N; pair source set: screen_2.
A further experiment concerns the target hb. Particulars: MAPPIT configuration: N-N; pair source set: screen_1.
The target of another experiment is promL. Particulars: MAPPIT configuration: N-N; pair source set: screen_2.
The next experiment concerns the target pzg. The settings on record: MAPPIT configuration: N-N; pair source set: Curagen_high_conf.
In the next experiment the target is spin. The settings on record: MAPPIT configuration: N-N; pair source set: screen_1.
The next experiment has as its target CG12863. The settings on record: MAPPIT configuration: N-N; pair source set: Curagen_high_conf.
The next experiment concerns the target CG12768. Particulars: MAPPIT configuration: N-N; pair source set: Curagen_low_conf.
For the next experiment, the target named is CG8281. The settings on record: MAPPIT configuration: N-N; pair source set: screen_1.
A further experiment deals with CG30355. Particulars: MAPPIT configuration: N-C; pair source set: screen_4.
The next experiment concerns the target Vha16-2. The settings on record: MAPPIT configuration: N-C; pair source set: screen_3.

Values without a mark were called inactive.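 Rule for the calls: active = MAPPIT score above the 99th percentile of random reference set scores in the same batch; inactive = at or below it.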
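Note: HEK293T cells with Epo stimulation, STAT-responsive firefly luciferase reporter, fold induction versus unstimulated cells divided by the larger fold induction of two negative controls lacking either bait or prey.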

B1: Tsf2 (protein)
chain: MASSLVFVALVGALCFTLANAQHHYDEHKTTRMVWCTKSQAEQYKCQNLTVAIERDRALFDEVFLNLTCFMAYSADECIHHIDREKAHITTLDAGDVFTAGRYNSLIPIMQEKLEGGFADYQSVAVIKKGSLPDLNNLRDMRNKRVCFPWVGSLAGWIVPIHTLQREGGMEVVDCNNQVKTAASYFNNSCAVYSLSDKHNPIGDNSDKLCTLCTGKIPGGRCSSADPYFGYEGAFKCLLEKGDVAFLRHSTVNEMLQTTEFKNIAPDTFELLCRDGRRASINDYRQCNWGQVPADAIVTSSARSFSDRKQYQQFLKRIAELYSDGTRDDQSRQGGQSFNSRNNINDQNAYGQFDNNDPYRTQNQYDQYRSERLDSSFAEERNQQDGTNTSILYEKFRIFESKRYGKPNLLFQDSSRALTVIPEDDQSFTKYLGPAINFIYGIRECPVPAMTLCVTSENELDKCIKMRTALKAHLLKPELICKKMHSHINCMQFIEAGKADISVFDAGDVYTGGLNYDLVPFMSEVYNLGEPEYYVVAVAKEDDPDTELTYLKGKNTCHTGINTAAGWTYPMALFISNGWIRPYGCDSVRAAAEYFTKSCVPGAISNEYNTGVPYDSMCDLCHGTSYRYCRRDASEEYYGHTGAFRCLVEGGGHVAFMKHTTVMESTGGKRKEWWARNALNDDFELLCTDGTRAEIQDYKRCNLGKVKANAVVTRGGVNYNETQMNAYINLLTYAQQLYGRKEVDAFSFSMFSSPIGHYDLIFQDATRQLQVIPPNKRRYDAYLGSDFMRARRITDCYAGASQLALSVGLLLVGSLVAML
With B1, the MAPPIT interaction score with CG12576 was 0.0626; with CG13887, -0.181; in the experiment with CG6845, 0.127; in the experiment with Tim17b2, 0.851.

B2: Vha68-2 (protein)
chain: MSNLKRFDDEERESKYGRVFAVSGPVVTAEAMSGSAMYELVRVGYYELVGEIIRLEGDMATIQVYEETSGVTVGDPVLRTGKPLSVELGPGIMGSIFDGIQRPLKDINELTESIYIPKGVNVPSLSRVASWEFNPLNVKVGSHITGGDLYGLVHENTLVKHKMIVNPRAKGTVRYIAPSGNYKVDDVVLETEFDGEITKHTMLQVWPVRQPRPVTEKLPANHPLLTGQRVLDSLFPCVQGGTTAIPGAFGCGKTVISQALSKYSNSDVIIYVGCGERGNEMSEVLRDFPELSVEIDGVTESIMKRTALVANTSNMPVAAREASIYTGITLSEYFRDMGYNVSMMADSTSRWAEALREISGRLAEMPADSGYPAYLGARLASFYERAGRVKCLGNPEREGSVSIVGAVSPPGGDFSDPVTSATLGIVQVFWGLDKKLAQRKHFPSINWLISYSKYMRALDDFYDKNFPEFVPLRTKVKEILQEEEDLSEIVQLVGKASLAETDKITLEVAKLLKDDFLQQNSYSSYDRFCPFYKTVGMLRNIIDFYDMARHSVESTAQSENKITWNVIREAMGNIMYQLSSMKFKDPVKDGEAKIKADFEQLHEDLQQAFRNLED
Regarding B2, the MAPPIT interaction score in the experiment with CG1246 was -0.102.

B3: SNRPG (protein)
chain: MSKAHPPEVKKYMDKRMMLKLNGGRAVTGILRGFDPFMNVVLDDTVEECKDNTKNNIGMVVIRGNSIVMVEALDRV
B3: the MAPPIT interaction score with CG12470 (pair source set: Finley_Y2H) was 2.32.

B4: csw (protein)
chain: MSSRRWFHPTISGIEAEKLLQEQGFDGSFLARLSSSNPGAFTLSVRRGNEVTHIKIQNNGDFFDLYGGEKFATLPELVQYYMENGELKEKNGQAIELKQPLICAEPTTERWFHGNLSGKEAEKLILERGKNGSFLVRESQSKPGDFVLSVRTDDKVTHVMIRWQDKKYDVGGGESFGTLSELIDHYKRNPMVETCGTVVHLRQPFNATRITAAGINARVEQLVKGGFWEEFESLQQDSRDTFSRNEGYKQENRLKNRYRNILPYDHTRVKLLDVEHSVAGAEYINANYIRLPTDGDLYNMSSSSESLNSSVPSCPACTAAQTQRNCSNCQLQNKTCVQCAVKSAILPYSNCATCSRKSDSLSKHKRSESSASSSPSSGSGSGPGSSGTSGVSSVNGPGTPTNLTSGTAGCLVGLLKRHSNDSSGAVSISMAEREREREREMFKTYIATQGCLLTQQVNTVTDFWNMVWQENTRVIVMTTKEYERGKEKCARYWPDEGRSEQFGHARIQCVSENSTSDYTLREFLVSWRDQPARRIFHYHFQVWPDHGVPADPGCVLNFLQDVNTRQSHLAQAGEKPGPICVHCSAGIGRTGTFIVIDMILDQIVRNGLDTEIDIQRTIQMVRSQRSGLVQTEAQYKFVYYAVQHYIQTLIARKRAEEQSLQVGREYTNIKYTGEIGNDSQRSPLPPAISSISLVPSKTPLTPTSADLGTGMGLSMGVGMGVGNKHASKQQPPLPVVNCNNNNNGIGNSGCSNGGGSSTTSSSNGSSNGNINALLGGIGLGLGGNMRKSNFYSDSLKQQQQREEQAPAGAGKMQQPAPPLRPRPGILKLLTSPVIFQQNSKTFPKT
For the molecule B4, the MAPPIT interaction score in the experiment with CG12963 is -0.144.

B5: sinah (protein)
chain: MSVRNSRPQLSWPERVSPQRTIDTPTASGEMLTRRQSAPALVVPPEETTHVVVVKRQSPDAAAAGELVPSRRKDSVAVQSGIVATGPLDTTRSGARDDFLMALLECPVCFGYIMPPIMQCPRGHLICSTCRSKLTICPVCRVFMTNIRSLAMEKVASKLIFPCKHSHFGCRARLSYAEKTKHEEDCECRPYFCPYPDDKCSWQGPLRDVYQHLMSSHENVITMEGNDIIFLATNVNLEGALDWTMVQSCHGRHFLLSLEKINLGEDCQQYFTACRMIGSMKDAAEFVYNISLEAYNRTLRWQSKPRSIRENFSSFTNADFLVLNKHTVELFSEDGNLALNVVIRKVEERTN
Take B5: the MAPPIT interaction score with CG12470 (pair source set: Curagen_low_conf) is 2.95 (active); with Eb1 it was -0.0985; with SmydA-3, 0.15; with Sply, 1.41; in the experiment with ben it was 1.2; in the experiment with hb, -0.281. Besides, the MAPPIT interaction score is 0.506 with promL, -1 with pzg and 0.564 in the experiment with spin.

B6: Rab26 (protein)
chain: MASTAVGLGGGEGDPGAGGPPAGSAHPDDASSMSDDVFEDAETTQARIEELRRRPFGDGSYNPPAAPASVSASITTTTTQQQQQHHNPSHHHQSSHHQPSHHHHHHHHSQLSLTGSHHYHDDAIMAPVQRSATGYPGYRPSREAMQMYAYGTDDYDDDYNDGWRSYRYDEVDMHPAPSNAHQQPFDDTVNHKTILLGDSGVGKTSFLVKYNTGEFRLGSFSATVGIALTNKVVVVDGTRVKLQIWDTAGQERFRSVTHAYYRDAHALLLLYDVTNKTTYDNIRAWLGEIREYAQEDVVIVLIGNKADCSGSERQVKREDGERLGREHNVPFMETSAKTGLNVELSFTAVARQLKSRGYEHGDDGKFNVHDFVRDNTKARSVCAQCRNM
For the molecule B6, the MAPPIT interaction score with CG12863 is 1.43.

B7: dod (protein)
chain: MPDAEQLPDGWEKRTSRSTGMSYYLNMYTKESQWDQPTEPAKKAGGGSAGGGDAPDEVHCLHLLVKHKGSRRPSSWREANITRTKEEAQLLLEVYRNKIVQQEATFDELARSYSDCSSAKRGGDLGKFGRGQMQAAFEDAAFKLNVNQLSGIVDSDSGLHIILRKA
As for B7, the MAPPIT interaction score is 0.142 with CG12768 and -0.114 in the experiment with CG8281.

B8: Cys (protein)
chain: MNVVKSLCILGLVLVSLIATQAADEQVVGGVSQLEGNSRKEALELLDATLAQLATGDGPSYKAINVTSVTGQVVAGSLNTYEVELDNGSDKKQCTVKIWTQPWLKENGTNIKIKCSGDDGELDRTW
Take B8: the MAPPIT interaction score in the experiment with CG12576 is -0.0839; with CG30355, 2.13; with Vha16-2, 0.0929.

The values are drawn from the supplement of paper PMC10105736.
